Bioassay records as filed in PubChem BioAssay.
Most compounds without a hit are left out; they make up all but 4.6% or so of the library.
USP7 block: inhibitors of human USP7 deubiquitinase. inhibition, % at 20 µM. purified USP7, Ub-rhodamine cleavage fluorescence. AID 1645854. Q93009. 47,000 compounds, 0.3% hits
USP8 block: blocks human USP8 ubiquitin-rhodamine cleavage; purified USP8, Ub-rhodamine cleavage fluorescence, 30 min; inhibition, % at 20 µM; 47,000 compounds, 4.2% hits
UCHL1 block: inhibitors of human UCHL1 deubiquitinase; P09936; purified UCHL1, Ub-rhodamine cleavage fluorescence; inhibition, % at 20 µM; 47,000 compounds, 0.2% hits
Target sequence (P09936 whole entry, looked up): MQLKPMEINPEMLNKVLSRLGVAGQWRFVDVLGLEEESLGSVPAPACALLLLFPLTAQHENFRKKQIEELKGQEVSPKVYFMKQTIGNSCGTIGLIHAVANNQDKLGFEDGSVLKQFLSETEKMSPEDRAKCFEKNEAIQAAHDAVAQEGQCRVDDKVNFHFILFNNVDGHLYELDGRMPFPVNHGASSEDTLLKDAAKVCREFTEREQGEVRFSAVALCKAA
USP10 block: blocks human USP10 ubiquitin-rhodamine cleavage; inhibition, % at 20 µM; Q14694; purified USP10, Ub-rhodamine fluorescence, 60 min; 47,000 compounds, 1.1% hits
Numbers without * were called inactive; / = no result shown. No stated cut-off is given here; in the data, active means inhibition above about 30%; inactive means the rest.

SMILES | USP7 block | USP8 block | UCHL1 block | USP10 block
CC(C)c1ccc(NC(=O)COC(=O)c2ccc(NS(=O)(=O)c3ccc4c(c3)OCCO4)cc2)cc1 | 17.2 | -7.8 | 3.6 | 51.3*
Cc1ccc(NC(=O)Nc2ccc(C)n(CC(=O)Nc3ccc(C)cc3C)c2=O)cc1 | 37.4* | 68.9* | 0.3 | 63.1*
COc1cc2c(cc1OC)-c1cc(NCc3cc(OC)c(OC)c(OC)c3)nc(=O)n1CC2 | -3.1 | -23.1 | -6.0 | -7.6
Cc1ccc(-c2cn3ccsc3n2)cc1 | -2.0 | -22.3 | -0.3 | 0.4
CCc1ccccc1NS(=O)(=O)c1ccc2c(c1)NC(=O)C(C)CS2 (configuration not stated) | 2.6 | 0.7 | 3.1 | 3.2
CC1CCCN(CCCNC(=O)c2ccc3c(c2)NC(=O)C2CCCN32)C1 (configuration not stated) | -64.5 | 29.6 | -53.6 | -5.3
O=C(Nc1ccc2c(c1)OCO2)c1cc(-c2ccncc2)nc2ccccc12 | 1.2 | 35.0* | 2.2 | -4.3
O=C(NCc1ccc2c(c1)OCO2)c1cn(-c2ccc(Cl)cc2)nn1 | 9.9 | 13.5 | 1.3 | 9.0
CCOc1ccc2c(c1)c(=O)c(C(=O)c1ccc(C)cc1)cn2CC(=O)Nc1ccc(OC)c(OC)c1 | 26.5 | 86.6* | 15.2 | 48.2*
COc1ccc(CCC(=O)Nc2cccc3ccccc23)cc1OC | 2.8 | 26.1 | 3.3 | -2.3
O=C(Nc1ccc(N2CCN(C3CCCC3)C2=O)nc1)c1cccc(F)c1 | -6.2 | -18.0 | -5.8 | -8.3
O=C(CSc1ccc(-c2ccncc2)nn1)NCc1ccc2c(c1)OCO2 | 0.1 | -2.7 | -0.8 | 3.2
Cc1cc([N+](=O)[O-])nn1CCCC(=O)Nc1ccc2c(c1)OCO2 | 2.2 | 44.8* | 7.0 | 6.9
COc1cccc(CN2CC(O)=C(c3nc4ccccc4s3)C2=N)c1 | 0.0 | 14.5 | -2.8 | -11.0
O=C(Cn1c(=O)n(CCC(=O)N2CCc3ccccc3C2)c(=O)c2ccccc21)NCc1ccccc1Cl | -6.3 | 90.2* | 6.9 | 23.0
CCn1nnc2cc(C(=O)NCc3ccc4c(c3)OCO4)ccc21 | -1.5 | -11.9 | -3.3 | -0.5
CC1(O)Cc2oc3cc(O)c(O)c(C(=O)O)c3c(=O)c2CO1 (configuration not stated) | 15.4 | 0.6 | 4.3 | 2.8
NCCCN1C(=O)C(=O)N2[C@H](CO)[C@@H](O)[C@H](O)[C@H](O)[C@@H]12 | 1.9 | -28.5 | -0.6 | -0.4
Cc1cc2nc(NCC(O)c3ccccc3)c3ccccc3n2n1 (configuration not stated) | -0.8 | -39.6 | 0.1 | -0.1
O=C(Cc1ccccc1)Nc1ccc2[nH]ncc2c1 | -61.9 | 61.3* | -6.5 | -1.8
CC(=O)N1Cc2ccccc2OC2(CCCN(C(=O)C3CC3)C2)C1 (configuration not stated) | 3.8 | 22.6 | 0.8 | 1.6
O=C1CC(c2ccc(O)cc2)c2c(nc(-c3ccccc3)[nH]c2=O)N1 (configuration not stated) | 7.2 | 7.8 | 3.1 | 2.5
CCOc1ccc(C2=NCCNC3=C2C(c2ccccc2)N(c2ccccc2)C3=O)cc1 (configuration not stated) | 7.7 | 30.0* | 0.8 | 0.4
CC(C)c1ccc(NC(=O)C2C3C=CC4(O3)C2C(=O)N(CCc2ccc(Cl)cc2)C4C(=O)NC2CCCCC2)cc1 (configuration not stated) | 6.4 | 54.2* | 2.8 | 9.2
COc1ccccc1OC(C)C(=O)Nc1ccc2c(c1)NC(=O)CO2 (configuration not stated) | -2.1 | -78.9 | 0.5 | -10.4
SMILES | USP7 block | USP8 block | UCHL1 block | USP10 block
O=C(CN1CCN(S(=O)(=O)c2ccc3c(c2)OCCCO3)CC1)N1CCCc2ccccc21 | -0.1 | 0.1 | 1.7 | -2.2
COc1ccc(CCNC(=O)C23CC4CC(CC(C4)C2)C3)cc1OC | 1.1 | 9.0 | 0.3 | 3.2
CCN1CCN(c2ccc(NC(=O)COc3cccc(C)c3)cc2)CC1 | -1.2 | 1.2 | -2.3 | -1.8
CCc1ccccc1NC(=O)Cn1c(=O)n(CC(=O)NCc2ccccc2Cl)c(=O)c2sccc21 | 13.7 | 38.2* | -1.5 | 29.4
O=C(Nc1ccc(NS(=O)(=O)c2cccc(C(=O)N3CCCc4ccccc43)c2)cc1)c1ccccc1 | 8.4 | 4.3 | 6.7 | 10.8
CCOC(=O)c1noc2nc(C)nc(NCc3ccc(OC)cc3)c12 | -0.3 | 40.4* | 0.1 | 3.2
Cc1ccc(C(=O)N2C[C@H](OCC3CCOCC3)[C@H]3OCCC[C@H]32)o1 | -2.7 | -14.0 | 2.8 | -2.9
O=C(Nc1ccc(Oc2ccccc2)cc1)c1c(F)cccc1Cl | 2.8 | -112.0 | 5.1 | 7.6
CCCCCCCCCC(CCCCCCCCCC(=O)O)O[C@H]1O[C@@H](COC(C)=O)[C@H](O)[C@@H](OC(=O)CC(=O)O)[C@H]1O (some centres not stated) | -43.2 | 6.9 | 2.3 | 40.6*
COc1ccc(C(C(=O)NCc2ccccc2)N(C(=O)CCN2CCc3ccccc32)c2ccc3c(c2)OCO3)cc1 (configuration not stated) | 5.3 | 22.9 | 2.1 | 0.4
O=c1[nH]c(C2CCN(S(=O)(=O)c3ccc(S(=O)(=O)N4CCOCC4)cc3)CC2)nc2c1nnn2Cc1cccc(Cl)c1 | 8.8 | 34.9* | 5.5 | 28.4
O=C(NCc1ccccc1)C(c1ccc(F)cc1)N(C(=O)CCN1CCc2ccccc21)c1ccc2c(c1)OCO2 (configuration not stated) | 7.0 | 39.8* | -10.6 | -3.0
CC(=O)c1cc(Cl)ccc1OCC(=O)NC12CC3CC(CC(C3)C1)C2 | -0.2 | 4.3 | 3.1 | 7.3
CCOc1ccc(C(=O)N2C[C@H](c3nc(-c4ccccc4)no3)[C@@H](C)C2)cc1 | -9.2 | 0.7 | 3.8 | 6.8
CCC(=O)Nc1cccnc1-c1ccc(C(=O)Nc2cccc(OC)c2)cc1 | 0.0 | -27.1 | -0.3 | 1.9
Cc1ncc(CO)c2c1Oc1nc(-c3cccc(Cl)c3)nc(SCC(=O)N3CCCCC3)c1C2 | 38.8* | 49.9* | 14.7 | 37.0*
CSc1ccc(CNC(=O)Cn2nc(C)c3c(C)n(-c4ccccc4)nc3c2=O)cc1 | 20.5 | 88.8* | 17.9 | 45.9*
CC1(C)c2[nH]c3ccccc3c2C[C@@H]2C(=O)N(C3CCCCC3)CC(=O)N21 | -19.5 | 31.3* | -0.2 | 7.0
O=C(Cn1c(=O)n(Cc2ccccc2)c(=O)c2ncccc21)NCc1ccccc1Cl | 33.4* | 50.1* | 8.6 | 51.2*
Nc1c(C(=O)NCc2ccc3c(c2)OCO3)nnn1Cc1ccc(Br)cc1F | 16.3 | 82.6* | 6.9 | 30.8*
COc1ccc(S(=O)(=O)c2cnc3ccccc3c2N2CCOCC2)cc1 | 2.3 | 7.8 | 2.0 | -3.3
O=C(Nc1sc2c(c1-c1nc3ccccc3[nH]1)CCCC2)c1ccncc1 | 1.0 | 31.2* | -4.5 | -6.1
CC1Cc2ccccc2N1C(=O)CSc1ccccc1NC(=O)C1CC1 (configuration not stated) | -4.5 | -4.9 | -0.4 | 1.9
COc1ccccc1N1CCN(c2ncnc3c2cnn3-c2cc(C)cc(C)c2)CC1 | -21.2 | -0.6 | -0.3 | -0.2
O=C(c1c(F)cccc1F)N1CC2CCCN2c2ccc(C(F)(F)F)cc21 (configuration not stated) | 11.1 | 34.0* | 5.3 | -0.5
O=C(Cc1ccc(-n2c(=O)c3sccc3n(Cc3ccc(F)cc3)c2=O)cc1)NCCc1ccccc1 | 22.3 | 23.0 | 0.0 | 37.3*
CC(=O)NCc1ccc2[nH]c3c(c2c1)CCCC3 | -4.6 | -7.5 | -3.3 | -2.3
Cc1c(C(=O)NC(C)C)nnn1-c1cccc2c1CCN(Cc1ccncc1)C2 | -5.4 | -5.4 | -6.0 | -0.8
